Source: PubChem (National Center for Advancing Translational Sciences (NCATS))
PI5P4Ka inh – qHTS for Inhibitors of phosphatidylinositol 5-phosphate 4-kinase (PI5P4K) | Phosphatidylinositol 5-phosphate 4-kinase type-2 alpha (Homo sapiens), P48426 | PI5P4Kalpha enzyme, ADP-Glo luminescence, 60 min; stronger effect = lower value | max response, % | actives 1.2% (n = 330,000); active means max response of -50% or lower; inconclusive means between -30% and -50%; inactive means -30% or higher; further: value at the top dose of about 77 µM; on the % scale 0 is the no-effect control and ±100 the full control effect
Target sequence (P48426 whole entry, looked up): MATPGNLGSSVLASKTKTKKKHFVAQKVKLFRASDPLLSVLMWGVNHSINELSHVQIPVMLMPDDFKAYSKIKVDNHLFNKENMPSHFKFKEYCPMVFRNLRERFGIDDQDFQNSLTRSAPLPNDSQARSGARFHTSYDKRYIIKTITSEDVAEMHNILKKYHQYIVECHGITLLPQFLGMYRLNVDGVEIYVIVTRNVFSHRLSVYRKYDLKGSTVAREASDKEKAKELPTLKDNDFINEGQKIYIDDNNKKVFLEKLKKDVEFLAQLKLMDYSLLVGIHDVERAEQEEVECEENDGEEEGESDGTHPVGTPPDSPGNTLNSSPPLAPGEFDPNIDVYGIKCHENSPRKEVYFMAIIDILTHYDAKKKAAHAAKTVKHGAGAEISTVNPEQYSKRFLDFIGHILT
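Compounds were pin-transferred onto PI5P4Kalpha and substrate in HEPES pH 7.4 buffer with EGTA, CHAPS and 5% DMSO. ATP (5 microM final) started the reaction, which ran 60 minutes at room temperature before ADP-Glo detection.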
JMJD2A Tudor inh – qHTS Assay for Inhibitors of JMJD2A-Tudor Domain; Lysine-specific demethylase 4A (Homo sapiens), O75164; AlphaScreen JMJD2A-Tudor / H3K4me3 peptide binding; Potency, µM (titrated, usually from 114 µM), inactives show at the top dose activity change, negative = inhibition, actives largely listed as inhibitors; actives 4.4% (n = 390,000); further: potency means the concentration at half of the fitted maximal effect; on the % scale 0 is the no-effect control and ±100 the full control effect; nearly all actives have a fitted effect of over 50% in size
G9a block – qHTS Assay for Inhibitors of Histone Lysine Methyltransferase G9a; actives 8.8% (n = 350,000); Potency, µM (top dose mostly 102 µM), inactives show at the highest dose activity, negative = inhibition, usual class: inhibitors; Histone-lysine N-methyltransferase EHMT2 (Homo sapiens), Q96KQ7; G9a H3K9 monomethylation, AlphaScreen, 2 h; AID 504332, 2011; further: potency means the concentration at half of the fitted maximal effect; on the % scale 0 is the no-effect control and ±100 the full control effect; nearly all actives have a fitted effect of over 75% in size
Target sequence (Q96KQ7 913-1193 limits assumed): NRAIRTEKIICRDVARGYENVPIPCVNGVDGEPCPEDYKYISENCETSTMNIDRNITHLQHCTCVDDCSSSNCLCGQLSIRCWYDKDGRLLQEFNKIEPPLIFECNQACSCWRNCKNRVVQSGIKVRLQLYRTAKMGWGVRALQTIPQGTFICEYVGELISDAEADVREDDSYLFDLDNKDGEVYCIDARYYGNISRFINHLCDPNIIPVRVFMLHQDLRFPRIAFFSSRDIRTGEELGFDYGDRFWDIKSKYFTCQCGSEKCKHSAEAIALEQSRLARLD
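Quantitative HTS format: methyltransferase activity on a biotin-tagged H3K9 peptide is measured by AlphaScreen, using a rabbit anti-monomethyl-H3K9 antibody with streptavidin donor and anti-IgG acceptor beads. Final levels are 20 nM enzyme, 500 nM peptide, 20 uM SAM; 2 h RT.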
HP1b chromo inh – HTS for Inhibitors of HP1-beta Chromodomain Interactions with Methylated Histone Tails; Potency, µM (titrated, usually from 114 µM), inactives show at the top dose activity change, negative = inhibition, actives largely listed as inhibitors; AID 540317, 2011; actives 0.56% (n = 390,000); AlphaScreen HP1-beta / biotin-H3K9me3 peptide binding; Chromobox protein homolog 1 (Homo sapiens), P83916; further: potency means the concentration at half of the fitted maximal effect; nearly all actives have a fitted effect of over 70% in size
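AlphaScreen: HP1-beta (50 nM) preformed 30 min with biotin-H3(1-18)K9me3 peptide (50 nM) in PBS pH 7.4, 0.01% Tween-20. Compound added for 30 min at RT, then streptavidin donor/nickel chelate acceptor beads (10 ug/mL) for 30 min.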
BAZ2B block – qHTS Assay for Inhibitors of BAZ2B. Bromodomain adjacent to zinc finger domain protein 2B (Homo sapiens), Q9UIF8. AlphaScreen BAZ2B-H3K14Ac peptide displacement. Potency, µM (top dose mostly 114 µM), for inactives: top-dose activity change, negative = inhibition, actives largely listed as inhibitors. actives 4.4% (n = 360,000); further: potency means the concentration at half of the fitted maximal effect; on the % scale 0 is the no-effect control and ±100 the full control effect; nearly all actives have a fitted effect of over 60% in size
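In this displacement format the biotinylated H3(5-23) peptide acetylated at Lys14 serves as ligand at 50 nM, with BAZ2B at 50 nM in PBS pH 7.4 containing 0.01% Tween-20. Donor and acceptor beads are 10 ug/mL final.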
PLK1 PBD block – qHTS for Inhibitors of PLK1-PDB (polo-like kinase 1 - polo-box domain): Primary Screen. Serine/threonine-protein kinase PLK1 (Homo sapiens), P53350. Plk1 PBD binding of FITC phosphopeptide, fluorescence polarization. Potency, µM, without a hit: max response, negative = inhibition, usual class: inhibitors. actives 2.8% (n = 360,000). AID 720504, 2013; further: potency means the concentration at half of the fitted maximal effect; series mostly up to about 57 µM; on the % scale 0 is the no-effect control and ±100 the full control effect; nearly all actives have a fitted effect of over 65% in size
* hit, by the source's call; ? = inconclusive; / = not tested or not shown; ! = a repeat was not active; [ ] = another dose, or the depositor's remark. A selection: hits, their analogues and other compounds. The true share with any hit is near 12%. Unless noted, the call rests on the fitted dose curve; in most records, active means well fitted curve in the direction sought with a large enough effect; inconclusive means small, poorly fitted or top-dose-only effect, or another doubt; inactive means no such curve, though single readings can be large; an effect the other way counts as inactive or inconclusive.

SMILES | PI5P4Ka inh | JMJD2A Tudor inh | G9a block | HP1b chromo inh | BAZ2B block | PLK1 PBD block
CCc1ccc(N2NC(=O)/C(=C/C=C/c3ccco3)C2=O)cc1 | ? | ? | 8.91µM* | -30.9% | ? | -14.1%
COc1ccc(N2C(=O)/C(=C/c3ccc(OC)c(OC)c3)C(=O)NC2=S)cc1 | -53.6* | 56.2µM* | / | ? | -29.9% | 7.52µM*
O=[N+]([O-])c1ccc(N2CCCCC2)c2ncccc12 | 0.0 | ? | ? | ? | ? | -11.1%
N#Cc1ccc(CN2CC[C@@]3(CCCNC3)C2)cc1 | / | / | -9.7%[12.7 µM] | / | / | /
O=C1NC(=O)N(Cc2ccc(F)cc2)C(=O)/C1=C\C=C\c1ccco1 | -74.7* | -19.9%[11.4 µM] | 39.8µM* | 9.3% | 56.2µM* | ?
CN(C)P(=NC(=S)c1cccn1C)(N(C)C)N(C)C | / | 39.8µM* | 10µM* | -10.1% | ? | ?
COc1cccc(-c2cc(C(=O)Nc3cnn(Cc4ccc(Cl)cc4Cl)c3)no2)c1 | / | -4.8% | 10.9%[59 µM] | 54.3% | 0.0% | /
NCCc1c[nH]c2ccc(C(N)=O)cc12 | -0.6 | 0.0% | 35.5µM*! | 38.9% | -0.2% | 3.9%
Cc1ccc(CNC(=O)c2ccc(CSc3nc4ccncc4n3Cc3ccc(C)cc3)cc2)cc1 | / | -17.4% | 20.3%[59 µM] | 44.1% | 9.9% | /
O=C(CN1CCCCC1)c1ccccc1Cl | -12.5 | -22.8% | 1.58µM* | 37.6% | -0.8% | -15.9%
CCCc1ccc(OCC(=O)Nc2ccc(Cl)cc2C(=O)c2ccccc2)cc1 | / | 11.8% | ? | 26.8% | -1.1% | /
Cc1c(C)n(O)c2ccc3nonc3c12 | -7.1 | -14.2% | ? | 14.3% | -13.2% | 18.9µM*
O=[N+]([O-])c1ccc(N2CCCC(C(F)(F)F)C2)c2ccncc12 (stereo unspecified) | 4.3 | ? | 50.1µM* | ? | ? | 0.4%
CC(=O)O[C@H]1CCC2C3CCC4=CC(=O)CCC4=C3C=C[C@@]21C (stereo partly specified) | -6.4 | ? | 44.7µM* | ? | -6.8% | ?
CCc1ccc(N2C(=O)NC(=O)/C(=C\C=C\c3ccco3)C2=O)cc1 | ? | -28.6% | -128.3%[59 µM] | 9.7% | 44.7µM* | 1.34µM*
N#CC1(c2ccccc2)CCN(C2CC(=O)N(c3ccc4c(c3)OCO4)C2=O)CC1 (stereo unspecified) | -1.6 | -17.3% | 22.4µM* | 30.0% | -8.9% | -9.2%
CC(=O)O[C@H]1CC[C@]2(C=O)C3CC[C@]4(C)[C@@H](C5=CC(=O)OC5)CC[C@]4(O)C3CC[C@]2(O)C1 (stereo partly specified) | / | -8.3% | / | 21.4% | / | /
CC(=O)OO | / | / | 26.4%[59 µM] | / | / | /
CCS(=O)(=O)C(C)(C)S(=O)(=O)CC | / | / | -38.2%[12.7 µM] | / | / | /
CN(C)P(=O)(NC(=O)c1cccn1C)N(C)C | -1.6 | -18.1% | 21.2% | 31.5% | -7.7% | -7.9%
O=c1c2ccccc2nc(/C=C/c2ccc([N+](=O)[O-])o2)n1-c1ccc(O)cc1 | -18.6 | -35.0% | 50.1µM* | 17.6% | ? | -2.6%
CC(C)C[C@H]1C(=O)N2CCC[C@H]2[C@]2(O)O[C@](NC(=O)C3C=C4c5cccc6[nH]c(Br)c(c56)C[C@H]4N(C)C3)(C(C)C)C(=O)N12 (stereo partly specified) | 0.5 | ? | / | -25.9% | / | -6.9%
S=C(Nc1ccccc1)Nc1cccc(Br)c1 | 3.1 | -12.7% | -4.9%[59 µM] | 19.2% | -10.7% | 26.7µM*
O=C1Nc2ccccc2/C1=C/c1nc2ccccc2c(=O)n1-c1ccc(O)cc1 | -20.8 | -26.0% | / | -21.8% | 39.8µM* | -16.4%
O=C(CN1CCCCC1)c1ccccc1F | -2.1 | -5.8% | 25.1µM* | 52.5% | -12.5% | 0.9%
SMILES | PI5P4Ka inh | JMJD2A Tudor inh | G9a block | HP1b chromo inh | BAZ2B block | PLK1 PBD block
O=C(O)CNC1c2ccccc2CSc2ccccc21 (stereo unspecified) | 2.2 | 17.8µM* | / | 4.5% | / | ?
Cn1c(NN=O)nc2ccccc21 | -3.0 | ? | 8.91µM* | -1.6% | ? | -4.7%
C#C[C@]1(O)CCC2C3CCC4=C/C(=N/OCC(=O)NC(C)C(=O)NC(CCSC)C(=O)O)CC[C@]4(C)C3CC[C@@]21C (stereo partly specified) | -2.3 | -17.1% | 56.2µM* | 44.7% | 2.3% | ?
CC(C)c1ccc(CNC(=O)c2ccc(N3CCCC3)c(NC(=O)NCc3ccccc3)c2)cc1 | / | -23.2% | -2.2%[59 µM] | 12.2% | ? | /
CC(c1ccccc1)n1cncc1C(=O)N1CCCC1=O (stereo unspecified) | / | ? | 50.1µM* | 16.3% | ? | -2.9%
CCOC(=O)c1ccccc1C(=O)OCC | 1.5 | -5.5% | 18.4%[59 µM] | 55.0% | / | -18.7%
COc1ccc(-n2c(O)c(/C=C3\C=Nc4ccc(Br)cc43)c(=O)[nH]c2=O)cc1 | -10.8 | -13.4% | -14.5% | 9.4% | -12.3% | 1.06µM*
Cc1ccc(-c2nc3c(=O)n(C)c(=O)nc-3n(C)n2)cc1 | / | 10.0%[57.1 µM] | / | 5.8%[57 µM] | / | /
CSc1nn(-c2ccc(C(=O)OCC(=O)NC(=O)NC(C)C)cc2)c(=S)s1 | 1.7 | ? | -18.5%[59 µM] | -9.8% | ? | -5.9%
O=C(Nc1ccc(OC(F)(F)F)cc1)Oc1ccccc1N1CCCCC1 | 1.8 | -1.3% | / | 45.7% | -0.8% | -16.7%
Cc1cc(C)cc(N2C(=O)NC(=O)/C(=C\C=C\c3ccco3)C2=O)c1 | -29.6 | ? | 11.2µM* | ? | ? | 1.68µM*
CCCCN1C(=O)/C(=C/C=C/c2ccco2)C(=O)NC1=S | -84.7* | 22.4µM* | 7.94µM* | 35.5µM* | 35.5µM* | 1.06µM*
ClC1=C(Cl)C2(Cl)C(CBr)CC1(Cl)C2(Cl)Cl (stereo unspecified) | / | / | 0.1%[12.7 µM] | / | / | /
CN1C(=S)CN=C(c2ccccc2)c2cc(Cl)ccc21 | / | / | -46.6%[12.7 µM] | / | / | /
Cc1ccccc1CC(=O)N(CCN(C)C)CC1CCCN(Cc2ccccc2F)C1 (stereo unspecified) | 6.5 | -16.1% | -3.0% | 31.0% | -4.1% | -3.4%
N#CC1(c2ccccc2)CCN(C2CC(=O)N(c3ccc(F)cc3)C2=O)CC1 (stereo unspecified) | 11.0 | -4.9% | / | 37.9% | -6.0% | -3.0%
O=C(Oc1ccccc1)N1CCC[C@@]2(CCN(Cc3ccccc3)C2)C1 | / | / | -3.4%[12.7 µM] | / | / | /
Cc1ccccc1N1C(=O)NC(=O)/C(=C/c2ccc(N3CCOCC3)o2)C1=O | -7.4 | 1.4% | ? | 28.3% | -18.8% | 89.6%
